Assay results as given in PubChem BioAssay.

Assay: binders of probe aFSTL3 on microarray, primary screen, stem cell growth factor project, biochemical, small-molecule microarray, fluorescence 635/667 (AID 1064);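 further: measures binding of the biotinylated anti-FSTL3 antibody to printed compounds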
Conditions: higher = more signal

| SMILES | composite z-score |
| --- | --- |
| Cc1ccc(C2CC=C(C(=O)O)CN2S(=O)(=O)c2ccc(C)cc2)cc1 (stereo unspecified) | 0.004 |
| COc1ccc([Si](C)(C)[C@H]2[C@H](CC(=O)N3CCC[C@H]3CO)O[C@@]3(C(=O)N(Cc4cccc(N5C(=O)COc6ccccc65)c4)c4ccccc43)[C@@H]2C)cc1 | -0.126 |
| CC(CCN1CCc2nc(-c3ccccc3)c(-c3ccccc3)cc2C1)=NOC[C@@H](C)[C@H](OCc1ccccc1)C(C)C | -0.0574 |
| CN1C(=O)C2C(C1=O)C1C=C(CCCO)C2C(c2ccc(CN3CCCC3)cc2)N1C (stereo unspecified) | 0.192 |
| CCc1cc2c(nc1CC)CCN(CCC(C)=NO[C@@H](C)c1cc(-c3c(C)cc(C)cc3C)no1)C2 | -0.291 |
| CS(=O)(=O)CCOC(=O)C1=CC(CCCO)=CC(c2cccs2)N(Cc2cccc(OC(F)(F)F)c2)C=C1C(=O)OCCS(C)(=O)=O (stereo unspecified) | -0.215 |
| O=C1CCCC=C1C(O)CCOCc1ccccc1 (stereo unspecified) | -0.149 |
| CC(C)=CCCC(C)=CCON=C1[C@H]2CCn3c(=O)n(Cc4cc5c(cc4Cl)OCO5)c(=O)n3[C@H]2[C@H](O)[C@@H]2O[C@H]12 | -0.405 |
| O=C1C2=CC[C@H]3C(=O)N(Cc4ccc5c(c4)OCO5)C(=O)[C@H]3[C@H]2[C@H](O)[C@@H]2O[C@H]12 | -0.319 |
| CO[C@@H]1COC(=O)CC=C[C@@H](C)[C@@H]2C=C[C@H](O)[C@@H](COC(=O)[C@H](C)NC(=O)CC=C[C@H]1C)O2 | -0.556 |
| COCCOC(=O)N1C(=O)[C@@]2(c3cc(C#CC4(O)CCCCCC4)ccc31)[C@H](c1ccc(OCCO)cc1)N1[C@H](c3ccccc3)[C@H](c3ccccc3)OC(=O)[C@H]1[C@@H]2C(=O)NC[C@H](O)c1ccccc1 | -0.0536 |
| CCCCC(=C=CC[C@H](O)c1ccccc1OCCO)C[C@H](O)COCc1ccccc1 | -0.0094 |
| C[C@@H]1C=CCC(=O)OC[C@H](C)C(=O)N2CCC[C@H]2C(=O)OC1 | -0.586 |
| CC(C)c1ccc(NN2C(C(O)c3ccc4c(c3)OCO4)C=CC3C(=O)N(c4ccccc4)C(=O)C32)cc1 (stereo unspecified) | 0.542 |
| COc1ccc(COC(=O)NN=C2C[C@@H](O)[C@@H](O)[C@@H]3[C@@H]4C(=O)N(c5ccc(F)cc5F)C(=O)[C@@H]4CC[C@@H]23)cc1 | 0.827 |
| C=C(/C(=C/C[C@@H](OC(=O)c1ccncc1)c1ccc(OCCO)cc1)c1cnc2ccccc2c1)C(C)C | -0.342 |
| Cn1c(=O)n2n(c1=O)[C@H]1[C@H](O)[C@@H]3O[C@@H]3C(=NOC[C@@H](O)COCc3ccco3)[C@H]1CC2 | -0.319 |
| CCOC(=O)CCN1C(=O)[C@H]2[C@H]3[C@H](O)[C@H](O)CC(=NNC(=O)OCc4ccc(OC)cc4)[C@@H]3CC[C@H]2C1=O | -0.468 |

| SMILES | composite z-score |
| --- | --- |
| CCCNC(=O)OC[C@H]1O[C@H](CCON=CC[C@@H]2C=C[C@H](OC(C)=O)[C@@H](COC(C)=O)O2)C=C[C@@H]1Oc1ccc(OC)cc1 | -0.458 |
| COC(=O)[C@H](C)NC(=O)CCC1CC(OC(=O)NCc2cccc3ccccc23)CC2(CCCC(COC(=O)NCCc3ccc(Cl)cc3)O2)O1 (stereo partly specified) | -0.489 |
| COc1ccc(O[C@H]2C=C[C@@H](c3ccccc3)O[C@@H]2COC(=O)CCC(C)=NO[C@@H](C)c2cc(-c3c(C)cc(C)cc3C)no2)cc1 | -0.0675 |
| CN(C)C(=O)[C@@]1(Cc2ccccc2)N=C(c2ccc(OCCCO)cc2)O[C@H]1c1ccccc1CN=[N+]=[N-] | 1.35 |
| COc1ccc(OC[C@H]2Cc3c(-c4ccccc4)nc4c(c3CO2)CN(CCOc2ccccc2)CC4)cc1 | -0.133 |
| COC(=O)C1=C(C)N(Cc2ccccc2)[C@]23O[C@](C(=O)OC)(C(=O)N2[C@@H]1c1ccccc1)[C@H]1CCOC(=O)[C@H]13 | -0.602 |
| COC(=O)CC=C[C@@H](C)[C@@H](C=NO[C@@H](C)c1cc(-c2c(C)cc(C)cc2C)no1)OC | 1.46 |
| COc1ccc(O[C@H]2C=C[C@@H](c3ccccc3)O[C@@H]2COC(=O)CCC(C)=NO[C@H](C)c2cn([C@@H]3COC[C@H]3O)nn2)cc1 | -0.672 |
| CC(C)=NOCc1cccc(-c2cc(-c3ccccc3)no2)c1 | -0.575 |
| CCCNC(=O)OC[C@H]1O[C@H](CCON=C2[C@H]3CCn4c(=O)n(-c5ccccc5)c(=O)n4[C@H]3[C@H](O)[C@@H]3O[C@H]23)C=C[C@@H]1Oc1ccc(OC)cc1 | -0.362 |
| CC[C@@H](c1ccccc1)n1c(=O)n2n(c1=O)[C@H]1[C@H](O)[C@@H]3O[C@@H]3C(=NOCC(C)C)[C@H]1CC2 | -0.427 |
| COC(=O)C1=C(C)[C@@H](O)[C@@H](C)[C@H](c2c(OC)c(OC)c(C)c(OC)c2OC)O1 | -0.511 |
| CC(C)C[C@@H]1NC(=O)[C@H]2C[C@@H](C(=O)O)[C@@H](c3ccc(O)cc3)N2C1=O | 1.29 |
| CC(=O)OC[C@H]1O[C@@H](ON=C[C@@H](C)[C@H](OCc2ccccc2)C(C)C)[C@H](OC(C)=O)[C@@H](OC(C)=O)[C@@H]1OC(C)=O | -0.624 |
| COc1ccc(O[C@@H]2[C@H](O)CO[C@H]2C=CC#Cc2ccccc2)cc1 | -0.389 |
| CCN1C(=O)[C@H]2[C@H]3[C@H](O)[C@H](O)CC(=NOC[C@@H](C)[C@H](OCc4ccccc4)C(C)C)[C@@H]3CC[C@H]2C1=O | -0.468 |
| COC(=O)[C@]1(CO)N=C(c2ccc(OCCCO)cc2)O[C@@H]1c1ccccc1N=[N+]=[N-] | 0.0947 |
| CCCCCN1CC=CC23O[C@@H]4C=CCOC(=O)[C@@H]4[C@H]2C(=O)N(CCCCCCO)[C@@H]3C1=O (stereo partly specified) | 0.729 |
